Laboratory results as given in PubChem BioAssay.
Results filed as inconclusive are left out. Activity calls are given as the source filed them.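 How the source made its calls, unless noted: active means aptamer binding inhibition above 30%, about 3 SD of noise from non-fluorescent compounds; inactive means inhibition at or below 30%.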

Columns and labels:
[1] = rapamycin-like changes in RPL19A-GFP expression – cell-based, S. cerevisiae, multiplex flow cytometry, primary screen (AID 1862; in the data active means percent of DMSO control GFP below about 86%;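 further: lower values mimic rapamycin by blocking the RPL19A rise seen in DMSO cells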); conditions: S. cerevisiae RPL19A-GFP strain, flow cytometry fluorescence, 3 h; at 10 µM; stronger effect = lower value
[2] = TOR pathway GLN3 branch reporter MEP2-GFP changes – S. cerevisiae, multiplex flow cytometry, primary screen (AID 1867;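 active means GFP response, as percent of the DMSO control, above the screen-wide mean plus 3 SD, about 139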;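 further: median GFP channel fluorescence of barcode-gated MEP2-GFP cells measured by flow cytometry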); conditions: S. cerevisiae MEP2-GFP strain, 3 h, at 10 µM, stronger effect = higher value, 100% means same as DMSO wells
[3] = TOR pathway RTG branch CIT2 reporter changes – S. cerevisiae, GFP fusion, multiplex flow cytometry, primary screen (AID 1870;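 active means percent response above a set limit, the screen-wide mean plus 3 SD, cut at about 130% in these data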;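 further: barcoded CIT2-GFP strain pooled with four other GFP strains with rapamycin as positive control; median GFP fluorescence per well over plate mean of DMSO wells so 100% = DMSO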); conditions: S. cerevisiae CIT2-GFP expression, 3 h, at 10 µM, stronger effect = higher value
[4] = TOR pathway LAP4-GFP level changes – S. cerevisiae, multiplex flow cytometry, primary screen (AID 1873;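 active means GFP signal, as percent of the solvent control, above the screen mean plus 3 SD, about 149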); conditions: S. cerevisiae LAP4-GFP expression, 3 h, at 10 µM, stronger effect = higher value
[5] = yeast AGP1-GFP level changes, GLN3 branch – cell-based, multiplex flow cytometry, S. cerevisiae, primary screen (AID 1887;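 active means GFP signal above the screen-wide mean plus 3 SD, that is over about 124.5% of the solvent control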;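 further: AGP1-GFP fusion strain of S. cerevisiae within a five-strain barcoded multiplex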); conditions: 3 h, at 10 µM, stronger effect = higher value
[6] = hit retest on RPL19A-GFP reporter strain – cell-based, S. cerevisiae, flow cytometry, cherry picks, mother/daughter gates, confirmation (AID 2270;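 active means GFP response below 50% of the DMSO control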); conditions: 3 h, at 10 µM, stronger effect = lower value, 100 = same GFP as DMSO wells
[7] = yeast TOR pathway reporter LAP4-GFP change – cell-based, cherry picks, flow cytometry, mother/daughter gates, confirmation (AID 2271;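 active means GFP response above 150% of the DMSO control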;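 further: ratio of sample to DMSO plate mean so 100% equals DMSO level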); conditions: S. cerevisiae LAP4-GFP strain, 3 h, at 10 µM, stronger effect = higher value, 100 means same as DMSO control
[8] = TOR pathway reporter MEP2-GFP, retest of hits – S. cerevisiae, flow cytometry GFP, cherry picks, confirmation (AID 2272;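 active means GFP response above 150% of the DMSO control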;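 further: ratio of well signal to plate DMSO mean so 100% equals DMSO level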); conditions: S. cerevisiae MEP2-GFP strain, 3 h, at 10 µM, stronger effect = higher value
[9] = TOR pathway CIT2 reporter hit retest – S. cerevisiae, GFP fusion, cherry picks, mother/daughter gates, confirmation (AID 2274;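 active means GFP response above 150% of the DMSO level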); conditions: S. cerevisiae CIT2-GFP strain, flow cytometry, 3 h, at 10 µM, stronger effect = higher value
[10] = reduced mouse 2C T cell binding to pMHC/ICAM-1 vesicles – MLPCN validation set, flow cytometry, LFA-1/ICAM-1 modulator project, pilot screen (AID 2523;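 active means response below a set limit, under 55% cells CD8-positive and vesicle-bound, and CD8 cells' 90th-percentile brightness under 279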;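 on vesicle binding response: mean PE anti-B7-1 fluorescence of CD8+ cells relative to row control; 100% = QL9-loaded vesicles with DMSO vehicle in the same plate row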); conditions: 2C mouse CD8+ T cells, at 7 µM, stronger effect = lower value; double positive events: measured here: CD8+/vesicle+ event percentage
[11] = biological target: Integrin beta-1 (Homo sapiens) + Integrin alpha-4 (Homo sapiens) (UniProt P13612+P05556); test: alpha4beta1 integrin LIBS antibody binding reduction – U937 cells, HUTS-21 mAb, flow cytometry, validation set, VLA-4 allosteric modulator project, pilot screen (AID 2674;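 active means inhibition above 50%, about 3 SD of the validation set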;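 further: antibody binding induced by the VLA-4 ligand LDV present at three times its Kd; 0% = LDV ligand with antibody and no compound and 100% = antibody without LDV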); conditions: HUTS-21 LIBS mAb binding, at 6.7 µM, stronger effect = higher value, binding induced by LDV ligand
Sequence of Integrin beta-1 (Homo sapiens) + Integrin alpha-4 (Homo sapiens) (P05556 whole entry, looked up): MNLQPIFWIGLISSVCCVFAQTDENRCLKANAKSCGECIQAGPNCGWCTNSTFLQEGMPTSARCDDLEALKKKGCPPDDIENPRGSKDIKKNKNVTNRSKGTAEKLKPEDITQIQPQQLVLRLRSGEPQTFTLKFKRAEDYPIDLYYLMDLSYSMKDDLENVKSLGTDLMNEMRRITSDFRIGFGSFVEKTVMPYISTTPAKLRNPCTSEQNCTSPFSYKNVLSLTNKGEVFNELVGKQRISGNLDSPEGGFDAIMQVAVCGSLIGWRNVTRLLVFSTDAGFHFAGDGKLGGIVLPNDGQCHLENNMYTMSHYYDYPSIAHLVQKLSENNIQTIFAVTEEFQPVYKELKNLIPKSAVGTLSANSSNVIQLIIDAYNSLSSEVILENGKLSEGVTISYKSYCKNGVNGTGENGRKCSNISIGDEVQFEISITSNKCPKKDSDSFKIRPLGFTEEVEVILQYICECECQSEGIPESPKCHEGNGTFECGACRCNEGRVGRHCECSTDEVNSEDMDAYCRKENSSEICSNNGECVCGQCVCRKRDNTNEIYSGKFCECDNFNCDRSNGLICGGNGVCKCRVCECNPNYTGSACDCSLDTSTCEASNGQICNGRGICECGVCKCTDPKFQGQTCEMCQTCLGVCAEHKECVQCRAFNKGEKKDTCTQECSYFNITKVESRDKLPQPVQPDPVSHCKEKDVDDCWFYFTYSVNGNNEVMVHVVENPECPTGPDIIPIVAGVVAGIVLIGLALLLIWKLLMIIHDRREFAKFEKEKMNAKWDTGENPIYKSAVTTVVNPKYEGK
Sequence of Integrin beta-1 (Homo sapiens) + Integrin alpha-4 (Homo sapiens) (P13612 whole entry, looked up): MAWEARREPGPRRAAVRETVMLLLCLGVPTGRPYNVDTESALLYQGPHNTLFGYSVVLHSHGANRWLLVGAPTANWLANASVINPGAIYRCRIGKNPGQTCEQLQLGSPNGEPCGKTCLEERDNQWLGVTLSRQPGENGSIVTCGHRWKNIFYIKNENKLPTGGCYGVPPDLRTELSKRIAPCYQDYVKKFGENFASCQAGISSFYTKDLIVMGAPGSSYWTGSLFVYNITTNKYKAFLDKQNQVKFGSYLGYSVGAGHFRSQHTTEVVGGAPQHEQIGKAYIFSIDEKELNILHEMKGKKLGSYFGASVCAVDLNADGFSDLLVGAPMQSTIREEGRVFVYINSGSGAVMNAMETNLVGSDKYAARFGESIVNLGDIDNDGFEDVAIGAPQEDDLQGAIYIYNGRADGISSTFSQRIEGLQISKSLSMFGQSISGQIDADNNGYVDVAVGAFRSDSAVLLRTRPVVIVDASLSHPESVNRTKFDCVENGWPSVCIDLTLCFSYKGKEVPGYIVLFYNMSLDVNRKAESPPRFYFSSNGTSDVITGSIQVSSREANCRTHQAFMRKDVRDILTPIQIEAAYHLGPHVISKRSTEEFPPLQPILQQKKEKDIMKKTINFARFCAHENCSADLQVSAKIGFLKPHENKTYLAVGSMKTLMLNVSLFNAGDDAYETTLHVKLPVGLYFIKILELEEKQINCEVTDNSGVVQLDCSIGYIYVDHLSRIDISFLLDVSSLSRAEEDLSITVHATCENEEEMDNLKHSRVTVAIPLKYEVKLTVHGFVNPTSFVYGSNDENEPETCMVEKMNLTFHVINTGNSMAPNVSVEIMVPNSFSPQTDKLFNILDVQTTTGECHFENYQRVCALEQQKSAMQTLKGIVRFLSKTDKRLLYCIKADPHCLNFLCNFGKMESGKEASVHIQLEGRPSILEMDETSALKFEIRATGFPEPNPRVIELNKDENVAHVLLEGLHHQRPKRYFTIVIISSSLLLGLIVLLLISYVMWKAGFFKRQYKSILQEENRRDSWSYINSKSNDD

[12] = calorie-restriction mimetic ROS inhibitors, yeast – validation compound set, pilot screen (AID 2706;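 active means superoxide response below 65% of plate, a cut near 3 SD across the whole screen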;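 further: yeast exposed to compound for one week at 30 degrees C before staining; 100% = mean of all compound wells on the same plate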); conditions: S. cerevisiae aging, superoxide DHE fluorescence; at 10 µM; stronger effect = lower value
[13] = biological target: Beta-adrenergic receptor kinase 1 (Homo sapiens) (UniProt P25098); test: GRK2 binders displacing RNA aptamer, biochemical, validation, human GRK2, bead flow cytometry (AID 488806); conditions: bead-bound GRK2, FAM-aptamer displacement, at 10 µM, stronger effect = higher value
Sequence of Beta-adrenergic receptor kinase 1 (Homo sapiens) (P25098 whole entry, looked up): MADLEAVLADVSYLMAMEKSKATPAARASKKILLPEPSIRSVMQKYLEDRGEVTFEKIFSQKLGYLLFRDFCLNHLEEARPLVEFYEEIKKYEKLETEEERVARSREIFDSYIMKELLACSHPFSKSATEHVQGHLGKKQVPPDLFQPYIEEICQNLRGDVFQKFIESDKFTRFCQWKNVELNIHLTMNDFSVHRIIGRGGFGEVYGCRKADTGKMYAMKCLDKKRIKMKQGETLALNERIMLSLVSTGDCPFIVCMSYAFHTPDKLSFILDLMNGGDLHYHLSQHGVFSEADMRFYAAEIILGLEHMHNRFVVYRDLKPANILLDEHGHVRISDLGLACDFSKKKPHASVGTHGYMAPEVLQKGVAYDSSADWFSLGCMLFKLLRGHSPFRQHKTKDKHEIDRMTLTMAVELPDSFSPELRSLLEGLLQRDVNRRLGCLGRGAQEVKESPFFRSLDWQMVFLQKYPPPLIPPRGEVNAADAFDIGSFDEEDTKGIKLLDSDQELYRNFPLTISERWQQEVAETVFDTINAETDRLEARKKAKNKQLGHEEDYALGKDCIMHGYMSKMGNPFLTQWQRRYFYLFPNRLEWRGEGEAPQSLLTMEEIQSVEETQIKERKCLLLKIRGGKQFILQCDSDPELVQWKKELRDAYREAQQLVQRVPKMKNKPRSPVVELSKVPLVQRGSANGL

[14] = biological target: Beta-2 adrenergic receptor (Homo sapiens) (UniProt P07550); test: agonist-induced loss of surface beta2AR – cell-based, FAP fluorogen, flow cytometry, validation set, pilot screen (AID 504459;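 active means percent response above 42, roughly 3 SD of non-fluorescent test compounds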;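 further: agonist-driven loss of surface beta2AR via internalization measured by FAP dye flow cytometry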); conditions: Am2.2-beta2AR cells, at 10 µM, stronger effect = higher value
Sequence of Beta-2 adrenergic receptor (Homo sapiens) (P07550 whole entry, looked up): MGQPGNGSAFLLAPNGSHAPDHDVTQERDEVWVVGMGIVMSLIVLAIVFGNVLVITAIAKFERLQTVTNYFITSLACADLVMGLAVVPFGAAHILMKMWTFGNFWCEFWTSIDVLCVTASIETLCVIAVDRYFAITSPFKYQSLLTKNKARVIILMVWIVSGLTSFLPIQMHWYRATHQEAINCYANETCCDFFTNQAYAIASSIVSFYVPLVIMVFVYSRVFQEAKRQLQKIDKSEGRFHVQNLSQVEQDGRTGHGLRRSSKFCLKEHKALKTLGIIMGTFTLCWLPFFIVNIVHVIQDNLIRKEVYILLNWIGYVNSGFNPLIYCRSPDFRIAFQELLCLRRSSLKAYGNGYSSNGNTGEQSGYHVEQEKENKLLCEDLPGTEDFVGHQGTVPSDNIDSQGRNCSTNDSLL

[15] = biological target: AP-2 complex subunit beta (Homo sapiens) (UniProt P63010); test: beta-arrestin/AP2 interaction blockers – biochemical, validation set, GST-AP2 beads, flow cytometry, pilot screen (AID 504541;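 active means inhibition above 54%, about 3 SD of non-fluorescent compounds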;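 further: AP2 carries R879A mutation and is captured from E. coli lysate; bead-bound FITC arrestin peptide fluorescence measuring arrestin peptide binding to AP2; 0% = DMSO wells and 100% = excess unlabeled arrestin peptide control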); conditions: FITC arrestin peptide, at 10 µM, stronger effect = higher value, AP2 beta2 appendage fragment, R879A mutant
Sequence of AP-2 complex subunit beta (Homo sapiens) (P63010 whole entry, looked up, the tested form may be a part, one chain of several): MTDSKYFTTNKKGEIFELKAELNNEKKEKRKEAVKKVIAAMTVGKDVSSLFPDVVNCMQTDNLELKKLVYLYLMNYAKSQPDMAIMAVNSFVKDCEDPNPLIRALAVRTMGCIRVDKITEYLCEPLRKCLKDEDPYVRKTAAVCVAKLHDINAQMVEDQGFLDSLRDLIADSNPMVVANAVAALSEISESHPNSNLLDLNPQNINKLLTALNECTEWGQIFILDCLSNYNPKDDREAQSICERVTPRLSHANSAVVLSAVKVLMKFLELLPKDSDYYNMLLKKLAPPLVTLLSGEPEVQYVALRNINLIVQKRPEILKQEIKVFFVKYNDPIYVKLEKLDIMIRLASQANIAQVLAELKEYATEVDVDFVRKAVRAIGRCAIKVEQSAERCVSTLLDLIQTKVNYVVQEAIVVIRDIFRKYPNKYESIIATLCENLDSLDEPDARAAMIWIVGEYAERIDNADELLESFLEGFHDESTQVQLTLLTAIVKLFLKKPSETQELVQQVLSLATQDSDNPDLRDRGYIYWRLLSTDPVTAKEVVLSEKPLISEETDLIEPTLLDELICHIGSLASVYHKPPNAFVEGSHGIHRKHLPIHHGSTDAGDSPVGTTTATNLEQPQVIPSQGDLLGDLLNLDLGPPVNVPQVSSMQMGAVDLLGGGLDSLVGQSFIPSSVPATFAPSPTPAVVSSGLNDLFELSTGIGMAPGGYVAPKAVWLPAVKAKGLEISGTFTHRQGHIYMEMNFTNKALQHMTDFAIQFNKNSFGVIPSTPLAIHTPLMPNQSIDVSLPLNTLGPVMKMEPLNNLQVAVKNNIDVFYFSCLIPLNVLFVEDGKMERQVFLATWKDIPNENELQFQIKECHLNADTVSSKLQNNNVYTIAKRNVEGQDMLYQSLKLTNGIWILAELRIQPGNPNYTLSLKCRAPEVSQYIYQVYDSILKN

[16] = cytosolic pH regulators acting via V-ATPase – S. cerevisiae, pHLuorin, HTS validation (AID 504600; in the data active means response above about 15%;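 further: plate controls were DMSO for no effect and reference compound for full effect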); conditions: V-ATPase proton transport, at 10 µM, stronger effect = higher value
[17] = system: anti-desmoglein-3 scFv antibody binding to human DSG3; test: blockers of pathogenic pemphigus antibody–desmoglein-3 binding – biochemical, validation compound set, bead-based, flow cytometry, pilot screen (AID 588368;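 active means binding below the plate cutoff, the plate median minus 3 SD, with a reading above zero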;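 further: signal is the median channel fluorescence of bead-bound GFP antibody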); conditions: Protein G beads, DSG3-Fc, scFv-GFP binding, at 10 µM, stronger effect = lower value
[18] = Nile Red efflux blockade in pump-expressing yeast – validation compound set, multiplex, phenotypic, pilot screen (AID 588506;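 active means efflux inhibition above 0.42, the validation set average plus 4 SD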;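 further: Nile Red retained in cells so higher fluorescence means more efflux inhibition; 0 = negative control wells and 1 = enniatin B 25 µM full block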); conditions: S. cerevisiae pump-expressing triplex, Nile Red efflux flow cytometry; at 10 µM; stronger effect = higher value; the pumps come from Candida albicans
[19] = biological target: ATP-binding cassette sub-family B member 6 (Homo sapiens) (UniProt Q9NP58); test: blockers of ABCB6-driven porphyrin uptake – K562-ABCB6 cells, flow cytometry, validation set, pilot screen (AID 588550;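 active means inhibition above the screen-wide mean plus 3 SD, about 51%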;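 further: 0% = DMSO wells and 100% = benzethonium chloride 70 µM positive control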); conditions: K562-ABCB6 porphyrin accumulation, 1 h, at 10 µM, stronger effect = higher value
Sequence of ATP-binding cassette sub-family B member 6 (Homo sapiens) (Q9NP58 whole entry, looked up): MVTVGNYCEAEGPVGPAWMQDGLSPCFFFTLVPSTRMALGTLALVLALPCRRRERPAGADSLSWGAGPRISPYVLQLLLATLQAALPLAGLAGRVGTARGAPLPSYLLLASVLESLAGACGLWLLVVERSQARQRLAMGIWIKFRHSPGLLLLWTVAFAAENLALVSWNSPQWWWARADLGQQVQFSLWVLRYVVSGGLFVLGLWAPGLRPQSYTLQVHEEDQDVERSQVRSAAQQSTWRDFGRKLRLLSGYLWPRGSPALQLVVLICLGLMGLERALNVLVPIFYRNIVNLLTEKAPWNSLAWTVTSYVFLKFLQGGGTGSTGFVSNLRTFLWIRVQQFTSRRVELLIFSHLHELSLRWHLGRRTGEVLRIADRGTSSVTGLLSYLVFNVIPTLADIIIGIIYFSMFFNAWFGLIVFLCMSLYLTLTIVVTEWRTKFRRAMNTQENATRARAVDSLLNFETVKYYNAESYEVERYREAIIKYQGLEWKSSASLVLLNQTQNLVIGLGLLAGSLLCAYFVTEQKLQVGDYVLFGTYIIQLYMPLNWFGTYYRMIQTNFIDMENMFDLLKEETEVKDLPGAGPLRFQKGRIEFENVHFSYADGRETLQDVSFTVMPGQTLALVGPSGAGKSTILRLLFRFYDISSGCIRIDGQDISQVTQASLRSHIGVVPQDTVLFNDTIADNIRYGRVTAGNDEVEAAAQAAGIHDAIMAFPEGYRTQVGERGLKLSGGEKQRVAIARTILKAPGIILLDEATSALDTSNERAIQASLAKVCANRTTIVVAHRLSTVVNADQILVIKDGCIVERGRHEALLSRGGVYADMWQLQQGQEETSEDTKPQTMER

[20] = AML differentiation inducers, ER-HoxA9 marrow cells – cell-based, GFP/MAC1 double positive, flow cytometry, validation set, primary screen (AID 588685;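 active means differentiation response of at least 50%, scaled between solvent and reference control, from cells with both markers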;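 further: compound exposure lasts four days before antibody staining and flow analysis; 0% = DMSO wells and 100% = 5 µM fulvestrant positive control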); conditions: stronger effect = higher value, normalized: vehicle 0, fulvestrant 100
[21] = measured here: daughter cell gate
[22] = measured here: mother cell gate
[23] = measured here: daughter cell gate response
[24] = measured here: mother cell gate response

CC(=O)OCC(=O)[C@@]1(O)CC[C@H]2[C@@H]3CCC4=CC(=O)CC[C@]4(C)[C@H]3[C@@H](O)C[C@@]21C
62.5%: double positive events [10]
95.1%: GFP response relative to DMSO [7, 24]
97.7%: GFP response vs DMSO [6, 22]
inactive: percent of DMSO control GFP [1] 101% | GFP response vs DMSO [2] 104% | percent response of DMSO control [3] 96.6% | GFP response vs DMSO [4] 97.3% | GFP response, % of DMSO [5] 103% | GFP response vs DMSO [6] 95.8% | GFP response relative to DMSO [7] 96.7% | GFP response vs DMSO [8] 100% | GFP response, % of DMSO [9] 99.7% | vesicle binding response [10] 4910% | inhibition [11] -4.6% | superoxide response (% of plate) [12] 101% | aptamer binding inhibition [13] -1% | response [14] 6.11% | inhibition [15] -11.1% | response [16] 2.08% | binding (% of control) [17] 98.4% | efflux inhibition (fraction of control) [18] -0.26 | inhibition [19] -2% | differentiation response [20] -1.71%
97.1%: GFP response vs DMSO [6, 21]
101%: GFP response, % of DMSO [9, 21]
98.5%: GFP response, % of DMSO [9, 22]
99.2%: GFP response relative to DMSO [7, 23]

CC(=O)Nc1ccccc1O
101%: GFP response vs DMSO [6, 21]
active: GFP response vs DMSO [2] 152%
inactive: percent of DMSO control GFP [1] 87.8% | percent response of DMSO control [3] 102% | GFP response vs DMSO [4] 85.3% | GFP response, % of DMSO [5] 86.6% | GFP response vs DMSO [6] 99% | GFP response relative to DMSO [7] 93.8% | GFP response vs DMSO [8] 100% | GFP response, % of DMSO [9] 110% | vesicle binding response [10] 142% | inhibition [11] 6.46% | superoxide response (% of plate) [12] 87.6% | aptamer binding inhibition [13] 6% | response [14] 2.64% | inhibition [15] 0.05% | response [16] 0.98% | binding (% of control) [17] 101% | efflux inhibition (fraction of control) [18] -0.28 | inhibition [19] 8% | differentiation response [20] 3.28%
61.6%: double positive events [10]
113%: GFP response, % of DMSO [9, 22]
105%: GFP response, % of DMSO [9, 21]
99.8%: GFP response vs DMSO [6, 22]
93.1%: GFP response relative to DMSO [7, 24]
98.7%: GFP response relative to DMSO [7, 23]

CC(C)CC(=O)Nc1ccc2oc(-c3ccncc3)nc2c1
active: GFP response vs DMSO [2] 144%
98.7%: GFP response relative to DMSO [7, 23]
inactive: percent of DMSO control GFP [1] 92.2% | percent response of DMSO control [3] 103% | GFP response vs DMSO [4] 82.5% | GFP response, % of DMSO [5] 83.8% | GFP response vs DMSO [6] 103% | GFP response relative to DMSO [7] 98.7% | GFP response vs DMSO [8] 97.8% | GFP response, % of DMSO [9] 108% | vesicle binding response [10] 292% | inhibition [11] 10.3% | superoxide response (% of plate) [12] 102% | aptamer binding inhibition [13] 5% | response [14] -11.1% | inhibition [15] -5.82% | response [16] -0.11% | binding (% of control) [17] 105% | efflux inhibition (fraction of control) [18] -0.02 | inhibition [19] 11% | differentiation response [20] -2.46%
99.8%: GFP response vs DMSO [6, 21]
71.3%: double positive events [10]
99.7%: GFP response, % of DMSO [9, 21]
101%: GFP response relative to DMSO [7, 24]
104%: GFP response vs DMSO [6, 22]
107%: GFP response, % of DMSO [9, 22]
